This is part of a sample that, as a whole, favours compounds with a hit. Of some 83,000 tested, about 20% had one in any assay.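 Plates (96-well) were seeded with cells, treated with compound at one concentration, and incubated for 48 hours before percent growth was determined.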 A number with no mark means an inactive call. The source made the active and inactive calls. Rule for the calls: active = growth percent below 10; inactive = the rest.

What all share (experiment): NCI-60 one-dose screen, 48 h (100 = growth as untreated, 0 = no growth, -100 = all killed)
Common to all, as to conditions: 10 µM unless noted

The test system of experiment [1] is SK-MEL-2 melanoma.
Experiment [2] deals with EKVX NSCLC.
Experiment [3] relates to SN12C renal.
In experiment [4] the test system is UO-31 renal.
Experiment [5] has as its system TK-10 renal.
The subject of experiment [6] is ACHN renal.
The test system of experiment [7] is CAKI-1 renal.
Experiment [8] relates to A498 renal.
Experiment [9] concerns CCRF-CEM leukemia.
Experiment [10] has as its system MOLT-4 leukemia.

Regarding `NS(=O)(=O)c1ccc(-n2cc(-c3cccc(NC(=O)c4cc(N5CCOCC5)cc(C(F)(F)F)c4)c3)nn2)cc1`, the growth is 61.9% in [1]; 70.5% in experiment [2]; 35.1% in experiment [3]; 80.3% in [4]; 86.3% in [5]; 80.4% in experiment [6]. The growth in experiment [7] was 57%; in experiment [8], 104%; in experiment [9], 93.9%.
Regarding `COc1ccc(C(=O)/C=C/c2cc3c(cc2Br)OCO3)cc1S(N)(=O)=O`, the growth in [1] is 89.2%; in [2] it was 4.57% (active); in experiment [3] it was -12.5% (active); in experiment [4], -44.5% (active); in experiment [5], 16.8%; in experiment [6], -23% (active). Besides, the values for the growth in experiment [7], in [8] and in experiment [9] were -20.2% (active), 88.7% and 5.43% (active), respectively.
Turning to `COc1ccc(C(=O)/C=C/c2cccc(Cl)c2Cl)cc1S(N)(=O)=O`, the growth is 74.4% in experiment [1]; 0.538% (active) in [2]; -2.06% (active) in experiment [3]; -81.3% (active) in [4]; 20.3% in experiment [5]; -82.4% (active) in experiment [6]. Besides, the figures for the growth in experiment [7], in [8] and in experiment [9] were -5.88% (active), 94.9% and 0.527% (active), respectively.
Turning to `Cc1cc(C)n(-c2ccc3nnc(-c4ccccc4)n3n2)n1`, the growth in [1] was 114%; in [2], 88.5%; in experiment [3], 94.2%; in [4], -77.9% (active); in experiment [5], 95%; in [6] it was 104%. Also, the figures for the growth in [7], in experiment [8] and in experiment [9] were 74.7%, 107% and 112%, respectively.
As to `COc1ccc(C(=O)/C=C/c2ccccc2Cl)cc1S(N)(=O)=O`, the growth in experiment [1] is 108%; in experiment [2], 97.3%; in experiment [3] it was 97.2%; in experiment [4], 84.9%; in experiment [5] it was 97.6%; in [6] it was 101%. The growth in experiment [7] was 102%; in [8], 119%; in [9], 111%.
For `COc1cc(OC)cc(C(=O)Nc2cccc(-c3cn(-c4ccc(S(N)(=O)=O)cc4)nn3)c2)c1`, the growth in [1] was 92.6%; in experiment [2], 78.8%; in experiment [3], 70%; in experiment [4], 96.3%; in experiment [5], 94.8%; in experiment [6], 88.5%. The growth is 60.8% in experiment [7], 116% in [8] and 105% in experiment [9].
In the case of `COc1ccc(C(=O)/C=C/c2ccc3ccccc3c2)cc1S(N)(=O)=O`, the growth in experiment [1] is 53.4%; in [2] it was -73.4% (active); in [3] it was -43.7% (active); in experiment [4], -87.2% (active); in [5], -82.3% (active); in experiment [6] it was -92.2% (active). In addition, the figures for the growth in experiment [7], in experiment [8] and in [9] were 2.11% (active), 97.2% and 5.96% (active), respectively.
Regarding `O=C1N/C(=N\c2nccs2)S/C1=C\C=C/c1ccccc1`, the growth was 37.7% in experiment [1]; 27.5% in experiment [2]; 39.2% in experiment [3]; 25.5% in [4]; 34.5% in [5]; 23.5% in [6]. Also, the growth in [7] is 35.1%; in experiment [8], 57.2%.
As to `Cn1cc(-c2cc(N)n3nc(-c4c[nH]c5ccccc45)cc3n2)c2cccnc21`, the growth in experiment [1] was 64.5%; in [2] it was 85.6%; in experiment [3], 12.4%; in experiment [4], 12.2%; in experiment [5], 92%; in experiment [6], 3.49% (active). Also, the growth in [7] was 23.9%; in experiment [8], 129%; in experiment [9], -21.5% (active); in [10] it was -29.4% (active).
Take `Cc1ccc(-c2nc(C#N)c(S(=O)(=O)N3CCN(S(=O)(=O)c4ccccc4)CC3)o2)cc1`: the growth in experiment [1] was 48%; in [2], 63.1%; in [3], 3.58% (active); in [4] it was -67.7% (active); in experiment [5], 81.2%; in experiment [6] it was -36.9% (active). For the same compound, the growth in experiment [7] is 47%; in [8] it was 123%; in experiment [9] it was -33.6% (active); in [10], -20.5% (active).
Consider `COc1cc2c(c(OC)c1OC)C(=O)CC(c1cccc(NC(=O)c3cccc(NC(=O)[C@H](C)NC(=O)OC(C)(C)C)c3)c1)O2` (stereo partly drawn), for which the growth in experiment [1] is 50.9%; in experiment [2] it was 93.3%; in [3] it was 59.9%; in experiment [4], 44.1%; in [5], 101%; in [6], 41.5%. In addition, the growth in experiment [7] was 42.2%; in experiment [8], 104%; in [9], 31.2%; in [10], 36.5%.
Consider `O=C(NNc1nc2cc(C(F)(F)F)ccc2n2cccc12)c1cnccn1`, for which the growth in experiment [1] was -73.1% (active); in experiment [2], -83.2% (active); in experiment [3], -59.9% (active); in experiment [4], -64.6% (active); in experiment [5], -91.8% (active); in [6], -97.5% (active). The figures for the growth in experiment [7], in [8] and in [9] were -87.6% (active), -92.7% (active) and 6.27% (active), respectively.
Turning to `Cc1cnc(C(=O)NNc2nc3cc(F)ccc3n3c(C(=O)N4CC5CC(C4)N5)ccc23)cn1`, the growth in [1] is 53%; in experiment [2], 23.1%; in experiment [3], 32.1%; in [4], 23.3%; in experiment [5], 41.2%; in [6], 15.6%. The growth in [7] is 23.1%; in experiment [8], 88.6%; in experiment [9], 17%.
Turning to `C/C(=N\Nc1ccc(S(N)(=O)=O)cc1)c1ccc(N=Nc2c(Nc3ccccc3)[nH][nH]c2=O)cc1`, the growth in [1] was -51.9% (active); in experiment [2], 62.5%; in experiment [3], -12.9% (active); in experiment [4], 86.1%; in [5], 71.9%; in experiment [6], 42.4%. Also, the figures for the growth in experiment [7], in [8] and in [9] were 77.1%, 35.2% and 3.59% (active), respectively.
`CN(C)CCCNC(=O)c1cc(NC(=O)c2cc(NC(=O)c3ccc(C#Cc4ccccc4)cc3)cn2C)cn1C`: the growth was -88.8% (active) in [1]; 27% in experiment [2]; -18.5% (active) in [3]; 36.1% in experiment [4]; 42.9% in experiment [5]; 19.2% in [6]. Besides, the growth is 18.6% in [7], 83.5% in [8], -24.3% (active) in experiment [9] and -29.5% (active) in experiment [10].

The record behind these values is PubChem BioAssay (NCI).
